Only some compounds are listed: those with a hit (about 6.3% of all), similar ones and a draw of the others.
TIM10 inh: growth inhibitors of TIM10 yeast strain | S. cerevisiae TIM10 strain growth, BacTiter-Glo luminescence, 24 h | inhibition, % at 10 µM | AID 463195 | 330,000 compounds, 1.4% hits;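 active means inhibition of 40% or more at the single tested concentration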;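 further: wild-type TIM10 isogenic control strain grown at permissive 25 °C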
tim23-1 inh: inhibits growth of tim23-1 mutant yeast. S. cerevisiae tim23-1 growth, BacTiter-Glo luminescence, 24 h. inhibition, % at 20 µM. 330,000 compounds, 1.3% hits. AID 463212;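 active means growth inhibition of the mutant yeast at or above 50%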;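 further: temperature-sensitive mutant grown at 25 °C; plate controls were DMSO-treated mutant yeast for no effect and medium wells lacking yeast for full effect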
tim10-1 inh: inhibits growth of tim10-1 mutant yeast; S. cerevisiae tim10-1 ts strain growth, BacTiter-Glo, 24 h; inhibition, % at 20 µM; 330,000 compounds, 2.2% hits; AID 463190;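 active means inhibition of at least 40%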;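 further: mutant grown at 25 °C; 0% = DMSO wells with yeast and 100% = wells holding no yeast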
MPTP inh: blocks calcium-induced mitochondrial swelling. isolated mouse mitochondria, Ca2+ swelling absorbance, 30 min. 360,000 compounds, 1.4% hits. inhibition, % at 10 µM;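 active means inhibition of 50% or more, scaled per plate between neutral and stimulator controls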;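 further: 0% = DMSO wells given calcium and 100% = 1 mM EGTA wells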
Mdm2 MdmX PPI: human Mdm2/MdmX binding inhibition | inhibition, % at 8 µM | 330,000 compounds, 3% hits | SaOS-2 split-luciferase Mdm2/MdmX complementation, luminescence;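 active means inhibition of at least 50% at 8 µM in the primary screen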
Target sequence (O15151 whole entry, looked up): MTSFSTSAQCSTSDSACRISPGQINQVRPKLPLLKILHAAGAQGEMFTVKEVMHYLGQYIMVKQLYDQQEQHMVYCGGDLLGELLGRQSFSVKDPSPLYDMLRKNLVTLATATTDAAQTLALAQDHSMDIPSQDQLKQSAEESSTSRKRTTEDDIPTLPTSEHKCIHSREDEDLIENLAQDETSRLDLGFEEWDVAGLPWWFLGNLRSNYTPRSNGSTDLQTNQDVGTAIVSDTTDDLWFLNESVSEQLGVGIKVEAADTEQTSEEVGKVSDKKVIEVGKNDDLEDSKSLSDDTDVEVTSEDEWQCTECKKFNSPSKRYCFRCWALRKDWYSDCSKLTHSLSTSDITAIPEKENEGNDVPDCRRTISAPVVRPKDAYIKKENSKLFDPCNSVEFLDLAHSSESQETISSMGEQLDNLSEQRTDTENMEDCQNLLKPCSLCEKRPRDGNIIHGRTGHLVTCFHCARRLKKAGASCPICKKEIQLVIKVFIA
Target sequence (Q00987 whole entry, looked up): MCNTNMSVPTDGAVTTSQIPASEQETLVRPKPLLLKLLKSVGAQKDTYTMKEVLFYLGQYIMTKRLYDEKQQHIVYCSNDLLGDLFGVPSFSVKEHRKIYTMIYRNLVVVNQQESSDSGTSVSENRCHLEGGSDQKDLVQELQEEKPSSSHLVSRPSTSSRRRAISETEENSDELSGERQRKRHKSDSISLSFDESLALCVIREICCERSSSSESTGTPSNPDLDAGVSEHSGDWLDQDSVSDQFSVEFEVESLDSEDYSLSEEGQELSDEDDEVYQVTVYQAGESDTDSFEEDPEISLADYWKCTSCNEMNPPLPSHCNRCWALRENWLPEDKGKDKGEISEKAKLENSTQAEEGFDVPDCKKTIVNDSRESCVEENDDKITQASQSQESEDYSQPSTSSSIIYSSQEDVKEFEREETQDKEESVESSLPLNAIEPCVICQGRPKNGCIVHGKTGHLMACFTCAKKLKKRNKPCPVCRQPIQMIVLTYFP
Mdm2 MdmX conf: confirmation of human Mdm2/MdmX interaction inhibitors; inhibition, % at 8 µM; 10,000 compounds, 55% hits; Mdm2-MdmX binding, luminescent assay; shares compounds with Mdm2 MdmX PPI; in the data active means inhibition above about 40%
FLuc counter: full-length luciferase inhibition in Mdm2/MdmX counter-screen | shares compounds with Mdm2 MdmX PPI | SaOS-2 full-length luciferase counterscreen, luminescence | inhibition, % at 8 µM | 6,200 compounds, 77% hits | AID 504607;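 active means mean inhibition at 8 µM reaching about 37%, which flags the compound as non-specific, limit read from the data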;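 further: p53-null SaOS-2 cells with luciferase driven by a doxycycline-inducible promoter; compound on cells about two nights before reading with doxycycline added after day one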
Active calls of the source: *.

Screening O=C(Nc1cccc(F)c1)Nc1nnc([C@@H]2O[C@H](CO)[C@@H](O)[C@H]2O)s1 returned MPTP inh -2.
`CCCCn1c(-c2nonc2N)nc2ccccc21` gave TIM10 inh -10, tim23-1 inh 0, tim10-1 inh -16, MPTP inh 0, Mdm2 MdmX PPI 61*, Mdm2 MdmX conf 45* and FLuc counter 50*.
Screening C[C@@H]1CN([C@@H](C)CO)C(=O)CCCn2nncc2CO[C@H]1CN(C)S(=O)(=O)c1cccc(C#N)c1 returned MPTP inh 0.
Cn1cncc1C#Cc1c(C=O)[nH]c2ccccc12 was read as TIM10 inh 18, tim23-1 inh 44, tim10-1 inh -2, MPTP inh -3, Mdm2 MdmX PPI 71*, Mdm2 MdmX conf 42* and FLuc counter 66*.
Cc1noc2ncnc(Sc3ccccc3Cl)c12 was read as TIM10 inh 30, tim23-1 inh 6, tim10-1 inh 32, MPTP inh 0, Mdm2 MdmX PPI 70* and Mdm2 MdmX conf -4.
Cc1ccc(NC(=O)Cn2cnc3sc(C(=O)NCCN(C)C)c(C)c3c2=O)cc1Cl was read as TIM10 inh -3, tim23-1 inh -7, tim10-1 inh -3 and Mdm2 MdmX PPI 22.
Screening O=C(Cn1nc(-c2ccccc2)ccc1=O)Nc1ccc(NC(=O)c2ccccn2)cc1 returned TIM10 inh -52, tim23-1 inh -35, tim10-1 inh -50, MPTP inh 1, Mdm2 MdmX PPI 83* and Mdm2 MdmX conf 19.
`COc1ccc(CN2CCC2(C)C(=O)Nc2cccc(NS(C)(=O)=O)c2)c2ccccc12` (centres undefined) gave MPTP inh 0.
For Cc1cc2oc(C(=O)Nc3ccc(S(N)(=O)=O)cc3)c(C)c2cc1Cl the results were TIM10 inh -16, tim23-1 inh -14, tim10-1 inh 5, MPTP inh 4, Mdm2 MdmX PPI 55*, Mdm2 MdmX conf 48* and FLuc counter 58*.
For Cn1nc(C(F)(F)F)c(/C=N/OC(=O)c2ccccc2Cl)c1SCc1ccccc1Cl the results were TIM10 inh -4, tim23-1 inh 0, tim10-1 inh 18, MPTP inh 4, Mdm2 MdmX PPI 55* and Mdm2 MdmX conf 15.
For O=c1cnnc(N/N=C/c2ccccn2)[nH]1 the results were TIM10 inh -14, tim23-1 inh -16, tim10-1 inh -5, MPTP inh 0, Mdm2 MdmX PPI 82*, Mdm2 MdmX conf 88* and FLuc counter 53*.
Screening O=C(N/N=C\c1c(O)ccc2ccccc12)c1cncc(Br)c1 returned TIM10 inh -45, tim23-1 inh 47, tim10-1 inh -17, MPTP inh 34, Mdm2 MdmX PPI 83*, Mdm2 MdmX conf 76* and FLuc counter 27.
CCC(C)Sc1cccc(-c2nc3ccc(Cl)cn3c2NCc2ccccc2)c1 (centres undefined) was read as TIM10 inh 9, tim23-1 inh 20, tim10-1 inh 22, MPTP inh 7, Mdm2 MdmX PPI 66* and Mdm2 MdmX conf 9.
Screening Cc1cc(O)cc2c1C1CCC3(C)C(=O)CCC3C1C=C2 (centres undefined) returned MPTP inh 1.
COc1ccc(CNCc2cn(-c3cccc(F)c3)nc2-c2ccc(C)o2)cc1 was read as TIM10 inh 6, tim23-1 inh 25, tim10-1 inh -20, MPTP inh 2, Mdm2 MdmX PPI 52* and Mdm2 MdmX conf 13.
CC1(C)N=C(SCC(=O)Nc2ccc(Cl)cc2)C(c2ccc(Cl)cc2)=N1 was read as TIM10 inh 34, tim23-1 inh 28, tim10-1 inh 30, MPTP inh 44, Mdm2 MdmX PPI 56* and Mdm2 MdmX conf 13.
For O=C(/C=C/c1cccc([N+](=O)[O-])c1)Nc1ccc(NC(=O)c2cccs2)cc1 the results were TIM10 inh -27, tim23-1 inh -6, tim10-1 inh 16, MPTP inh 2, Mdm2 MdmX PPI 85* and Mdm2 MdmX conf 3.
CC1CN(c2nc(-c3ccc(Br)cc3)nnc2-c2ccccc2)CC(C)N1 (centres undefined) was read as TIM10 inh 8, tim23-1 inh 19, tim10-1 inh 19, MPTP inh 8, Mdm2 MdmX PPI 81*, Mdm2 MdmX conf 54* and FLuc counter 52*.
Cc1ccc2[nH]c(=O)c(CN(Cc3cccs3)Cc3nnnn3Cc3ccccc3)cc2c1 was read as TIM10 inh 22, tim23-1 inh 32, tim10-1 inh 6, MPTP inh 4, Mdm2 MdmX PPI 50 and Mdm2 MdmX conf 21.
Screening CSc1nc(N)n2nccc2n1 returned MPTP inh 1.
Screening CCOc1ccc(NC(=O)NCCCCc2ccccc2)cc1 returned TIM10 inh 11, tim23-1 inh 16, tim10-1 inh 12, MPTP inh 0, Mdm2 MdmX PPI 50* and Mdm2 MdmX conf 23.
For CN(C)c1ccc(P(=O)(OCc2ccccc2)C(O)c2ccc(Br)cc2)cc1 (centres undefined) the results were TIM10 inh 28, tim23-1 inh 16, tim10-1 inh 25, MPTP inh 4 and Mdm2 MdmX PPI 21.
Screening CC(=O)N1CCN(C(c2ccccc2)c2nnnn2C(C)(C)C)CC1 (centres undefined) returned MPTP inh 0.
For CCN1C(=O)[C@H]2[C@@H](c3ccc(-c4ccc(Cl)c(Cl)c4)c(OC)c3)N[C@@](Cc3ccccc3)(C(=O)OC)[C@H]2C1=O the results were TIM10 inh -3, tim23-1 inh -2, tim10-1 inh 5, MPTP inh 0, Mdm2 MdmX PPI 62*, Mdm2 MdmX conf 47* and FLuc counter 46*.
`COc1cccc(CN(C)C(=O)c2cc(-c3ccc(OC)c(OC)c3)nc3ccccc23)c1` gave TIM10 inh 7, tim23-1 inh 18, tim10-1 inh 18, MPTP inh 1, Mdm2 MdmX PPI 55* and Mdm2 MdmX conf 32.
For CC(NC(=O)C1CCCN1C(=O)c1cccs1)c1ccc(Cl)cc1Cl (centres undefined) the results were MPTP inh 1.
Screening CCNC(=O)C1CCCN(C(=O)c2ccc(N(C)C)cc2)CC1 (centres undefined) returned MPTP inh -2.
O=c1cc(CN2CCN(C/C=C/c3ccccc3)CC2)c2cc(O)c(-c3ccccc3)cc2o1 was read as TIM10 inh 11, tim23-1 inh 6, tim10-1 inh 11, MPTP inh 4, Mdm2 MdmX PPI 50*, Mdm2 MdmX conf 42* and FLuc counter 65*.
